This is an account of results in publication PMC5540273 (PLoS ONE, 2017).

Among the test systems are DYRK1B; DYRK2; EGFR; EIF2AK1; EPHA1; EPHA2; EPHA3; EPHA4; EPHA5; EPHA6.
What all share (conditions): concentration: 1 μM, replicates: in singlicate; n = 1
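Note: KINOMEscan kinase panel screen.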

For `O=C(O)C(F)(F)F.O=c1[nH]ccc2nc(N[C@@H]3CCNC3)nc(Nc3ccc4c(c3)S(=O)(=O)CC4)c12` [GSK2181306], the “%Inh” value is on record as 81% in the test with DYRK1B; 52% in the test on DYRK2; 33% in the test with EGFR; 4% with EIF2AK1; 12% in the test on EPHA1; 7% in the test with EPHA2. In addition, the “%Inh” value with EPHA3 was 93.9%; with EPHA4, 16%; in the test on EPHA5, 0%; with EPHA6, 16%.
In the case of `Nc1ncnc2scc(-c3ccc(NC(=O)Cc4cc(F)ccc4F)cc3)c12.O=C(O)C(F)(F)F` [SB-731254-M], the “%Inh” value came out at 0% in the test on DYRK1B; 0% with DYRK2; 80% with EGFR; 95.2% with EIF2AK1; 13% with EPHA1; 100% in the test on EPHA2. Besides, the “%Inh” value in the test with EPHA3 came out at 21%; with EPHA4, 24%; in the test on EPHA5 it was 0%; with EPHA6, 0%.
For `COc1cc(Nc2nccc(N3CCC(NS(=O)(=O)c4ccc(NC(C)=O)cc4)CC3)n2)cc(OC)c1OC` [GSK1379825], the “%Inh” value in the test on DYRK1B is 8%; in the test with DYRK2 it was 10%; in the test with EGFR, 11%; in the test on EIF2AK1, 7%; in the test with EPHA1, 54%; with EPHA2, 46%. For the same molecule, the “%Inh” value in the test with EPHA3 came to 0%; in the test on EPHA4, 28%; in the test with EPHA5 it was 0%; with EPHA6 it was 37%.
In the case of `CN1CCN(Cc2ccc(NC(=O)Nc3ccc(N(C)c4ccnc(Nc5ccc(CS(C)(=O)=O)cc5)n4)cc3)cc2)CC1.Cl` [GW827654], the “%Inh” value in the test with DYRK1B is listed as 3%; in the test on DYRK2, 32%; with EGFR it was 0%; in the test on EIF2AK1 it was 0%; in the test with EPHA1, 33%; in the test on EPHA2, 29%. For the same molecule, the “%Inh” value in the test on EPHA3 came to 49%; with EPHA4 it was 0%; with EPHA5, 5%; in the test with EPHA6, 2%.
On to `COC(=O)Nc1nc2cc(Oc3ccc(NC(=O)Nc4cccc(SC)c4)cc3)ccc2[nH]1.Cl` [GW697999], for which the “%Inh” value in the test with DYRK1B turned out to be 0%; with DYRK2 it was 7%; with EGFR, 29%; in the test on EIF2AK1 it was 0%; in the test on EPHA1 it was 59%; in the test on EPHA2, 88%. Also, the “%Inh” value in the test with EPHA3 was determined as 15%; in the test with EPHA4 it was 64%; with EPHA5 it was 26%; in the test on EPHA6, 92.6%.
As for `Cc1ccc(NC(=O)c2ccc(Cl)c(Cl)c2)cc1-c1ccc(C(=O)Nc2ccncc2)cc1` [GSK1398460], the “%Inh” value in the test with DYRK1B was determined as 6%; in the test with DYRK2 it was 7%; with EGFR, 32%; in the test on EIF2AK1 it was 7%; in the test with EPHA1 it was 13%; in the test on EPHA2 it was 14%. For the same molecule, the “%Inh” value in the test with EPHA3 was 1%; with EPHA4, 32%; in the test on EPHA5, 12%; in the test on EPHA6 it was 18%.
Consider `Cc1ccc(O)cc1Nc1ccnc2cc(-c3ccc(CN4CCCCC4)o3)ccc12` [GW557777], for which the “%Inh” value in the test with DYRK1B was determined as 0%; in the test with DYRK2 it was 2%; in the test with EGFR, 46%; in the test on EIF2AK1, 0%; with EPHA1, 99.7%; in the test on EPHA2 it was 94.5%. Moreover, the “%Inh” value in the test on EPHA3 stood at 94.9%; in the test with EPHA4, 96.2%; with EPHA5 it was 99.8%; in the test with EPHA6, 90%.
Turning to `Cl.Cl.NCC(NC(=O)c1cc(-c2cccnc2)c(-c2ccnc3[nH]ccc23)s1)c1ccccc1` (centres unmarked) [GSK1323434], the “%Inh” value is reported as 17% in the test with DYRK1B; 33% in the test on DYRK2; 72% in the test on EGFR; 0% in the test with EIF2AK1; 4% in the test with EPHA1; 10% in the test on EPHA2. The “%Inh” value came out at 40% with EPHA3, 0% with EPHA4, 0% in the test on EPHA5 and 2% in the test on EPHA6.
